Shown are actives, neighbours in structure and some others; about 19% of the full set was active somewhere.
HT1080-NT tox: kills 2HG-producing HT-1080-NT fibrosarcoma cells; HT-1080-NT fibrosarcoma viability, CellTiter-Glo ATP luminescence, 48 h; Potency, µM (top dose mostly 46.1 µM), for the others: top-dose activity, negative = less viability, actives largely listed as cytotoxic; 360,000 compounds, 1.6% hits;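 also: NT is the 2HG producing partner of a matched IDH1 knockdown line; potency is read from the fitted curve at half-maximal effect; 0% = DMSO-treated cells and -100% = media-only wells without cells; nearly all actives have a fitted effect of over 55% in size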
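Viability of the 2HG-overproducing fibrosarcoma line after 48 hours of compound exposure at 37 degrees C was determined by luminescence with CellTiter-Glo, and concentration-effect curves were then fitted and categorized.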
TDP1 cell CPT: growth inhibition of DT40 Tdp1-/-;hTDP1 cells with camptothecin (screen for TDP1 inhibitors) | chicken DT40 Tdp1-/-;hTDP1 cells + 20 nM CPT, ATP luminescence, 48 h | 420,000 compounds, 12% hits | Potency, µM (series often up to 46.2 µM), for inactives: top-dose activity change, negative = growth inhibition, usual class: inhibitors | AID 686979; also: potency is read from the fitted curve at half-maximal effect; nearly all actives have a fitted effect of over 55% in size
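Chicken DT40 Tdp1-/- cells complemented with human TDP1, 400 cells/well, exposed to compounds plus 20 nM camptothecin for at least 48 h at 37 C; viability read as ATP content by CellTiter-Glo luminescence.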
HT1080 IDH1KD tx: toxicity to HT-1080 IDH1 knockdown cells (counter line); 360,000 compounds, 2% hits; Potency, µM (top dose mostly 46.1 µM), for the others: at the highest dose activity, negative = toxicity, actives largely listed as cytotoxic; HT-1080 IDH1 knockdown viability, ATP luminescence, 48 h;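 also: potency is read from the fitted curve at half-maximal effect; 0% = DMSO wells and -100% = cell-free medium wells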
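HT-1080-IDH1KD cells (IDH1 knocked down), 750/well in RPMI with 5% FBS, treated with compound 48 h at 37 degrees C. Viability by CellTiter-Glo luminescence, normalised to DMSO and no-cell wells; concentration-response curves classed.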
IL-1B inflam inh: blocks inflammasome-driven IL-1 beta release. THP-1 LPS/ATP IL-1B secretion, AlphaLISA, 16 h; stronger effect = lower value. activity change, % at 57.5 µM. 360,000 compounds, 4.7% hits. AID 743279; in the data active = activity change below about -50%; inconclusive = mostly about -30% to -49%
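THP-1 cells pretreated 1 hr with compounds (up to 57.5 uM final), then stimulated with LPS (250 ng/mL final) plus ATP (1.25 mM final); secreted IL-1B measured by AlphaLISA after 16 hr, decreased signal indicating inhibition.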
TDP1 cell noCPT: qHTS for Inhibitors of human tyrosyl-DNA phosphodiesterase 1 (TDP1): qHTS in cells in absence of CPT; DT40 Tdp1-/- hTDP1 cells, no CPT, ATP luminescence, 48 h; Potency, µM (top dose mostly 46.2 µM), for inactives: top-dose activity change, negative = growth inhibition, most hits filed as inhibitors; 420,000 compounds, 15% hits; AID 686978, 2013; also: potency is read from the fitted curve at half-maximal effect; nearly all actives have a fitted effect of over 55% in size
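Readout: luminescence from CellTiter-Glo after 30 min in the dark at RT. Cells: DT40 Tdp1-/- with stable hTDP1, 400/well. Exposure: compounds alone, ≥48 hr, 37 °C.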
* marks the source's active call; other numbers are inactive results; i = inactive; ? = inconclusive; / = not tested or not shown; ! = a repeat was not active; [ ] = another dose, or the depositor's remark. Unless noted, calls follow the shape of the dose curve; as a rule, active = well fitted curve in the direction sought with a large enough effect; inconclusive = small, poorly fitted or top-dose-only effect, or another doubt; inactive = no such curve, though single readings can be large; an effect the other way counts as inactive or inconclusive. Unless noted, % is scaled to controls: 0 for no effect and ±100 for the full control effect.

SMILES	HT1080-NT tox	TDP1 cell CPT	HT1080 IDH1KD tx	IL-1B inflam inh	TDP1 cell noCPT
COc1ccccc1NC(=O)CCn1c(=S)oc2ccccc21	4%	-4%	11%	-12	22%
OCc1c[nH]c2ccccc12	7%	17µM*!	-3%	23	39µM*!
COc1ccc(/C=C/C(=O)Nc2ccccc2)cc1OC	?	1%	13%	?	12%
CC(C)C[C@@H](CN1CCC[C@H]1CN1C(=O)C(=O)NC[C@@H]1Cc1ccc(O)cc1)N1C[C@H](Cc2ccc(O)cc2)N(CCc2ccccc2)C(=O)C1=O	10%	-9%	2%	-4	-14%
CN(C)NC(=S)NC1CC2CCC1C2 (centres undefined)	2%	2%	7%	32	4%
Clc1cccc(Cc2c(-c3cccc(Cl)c3)nc3ccc(Br)cn23)c1	-22%	?	?	6	?
C=CC[n+]1c(-c2ccc(OC)cc2)csc1NNC(=O)Nc1ccccc1	?	7.3µM*	?	-25	5.2µM*
CCOC(=O)Cc1csc(NC(=O)c2ccc(S(=O)(=O)N3CCCC3)cc2)n1	?	?	-1%[9.24 µM]	-54*	?
CCN1CCN(c2cc(C)c3cc(NC(=O)c4cc(OC)cc(OC)c4)ccc3n2)CC1	?	?	?	?	16µM*
CCOC(=O)c1ccc(OC(=O)c2cn(-c3ccc(C)cc3)c(=O)c3ccccc23)cc1	/	16µM*	/	/	?
CC(C)(C)C(=O)c1c(N)[nH]c(C(=O)c2ccccc2)c1-c1ccccc1Br	5%	26µM*	13%	-14	16µM*
c1nc(N2CCN(Cc3ccc4c(c3)OCO4)CC2)c2[nH]cnc2n1	0%	?	-4%	9	?
Cc1nc(-c2ccc(NC(=O)c3ccco3)cc2)cs1	?	13µM*	?	-11	?
COC(=O)C(CC(=O)c1ccc(Br)cc1)n1ccnc1 (centres undefined)	/	1.4µM*	/	/	1.3µM*
Nc1c(C(=O)Nc2nc3ccccc3s2)sc2nc(-c3cccs3)ccc12	?	12µM*	18µM*	-114*	21µM*
COc1ccc(CN2CCN(c3nc4ccccc4s3)CC2)cc1	24%	?	17%	18	?
Cc1ccccc1N1CCN(C2CCCN(C(=O)c3ccsc3)C2)CC1 (centres undefined)	1%	?	-2%	i	?
COc1ccc(OC)c(-c2cc(Cl)c3c(c2)CC(CNC(=O)c2cccnc2SC)O3)c1 (centres undefined)	/	3%[9.04 µM]	/	/	?
COc1ccc(-c2c(-c3ccc4c(c3)OCO4)noc2-c2ccsc2)cn1	/	13µM*	/	/	14µM*
O=C(COc1ccc2ccccc2c1)NNC(=O)c1cnccn1	-9%	23µM*	-6%	11	23µM*
Cc1cc(/C=N/NC(=O)c2cccc([N+](=O)[O-])c2)c(C)n1-c1ccccc1	-8%	?	-17%	-80*	?
CC(C)CC(NS(=O)(=O)OCC(Cl)(Cl)Cl)c1ccccc1 (centres undefined)	?	?	-26%	-20	16µM*
COc1ccc(-c2nc3c(c(=O)n(C)c(=O)n3C)n2CC2CC(c3ccccc3)=NO2)cc1OC (centres undefined)	-6%	10µM*	-3%	-6	1.5µM*
COc1ccc(NC(=O)c2cccnc2N2CCCCC2)cc1	1%	-25%	3%	4	?
CCOC(=O)CC1(C)Sc2ccccc2N1S(=O)(=O)c1ccc(C)cc1 (centres undefined)	-29%	?	-21%	-1	?
SMILES	HT1080-NT tox	TDP1 cell CPT	HT1080 IDH1KD tx	IL-1B inflam inh	TDP1 cell noCPT
O=C1NC[C@@H](Cc2cccc3ccccc23)N(CCc2cc(C(F)(F)F)cc(C(F)(F)F)c2)C1=O	7%	-5%	7%	-51*	?
COC(=O)Cn1c(CN2CCc3ccccc3C2)nc2c1c(=O)n(C)c(=O)n2C	5%	13µM*	2%	54	21µM*
CCN(CC)c1ccc(/C=N/NC(=O)CNC(=O)C2COc3ccccc3O2)c(O)c1 (centres undefined)	?	5.8µM*	?	87	3.3µM*
Cc1ccc(NC(=O)CCc2c(C)nc3c(-c4ccc(F)cc4)c(C)nn3c2C)cc1F	/	-20%	/	/	?
COC(=O)c1[nH]c2ccc(C)cc2c1NC(=O)CN1CCCc2ccccc21	?	-26%	?	-15	?
Nc1[nH]c(C(=O)c2ccccc2)c(-c2cccc3ccccc23)c1C(=O)NCc1ccccc1	10%	?	10%	96	23µM*
Cc1cc2c(cc1S(=O)(=O)Nc1ccc(F)cc1)n(C)c(=O)c(=O)n2C	-14%	9%	3%	18	-4%
CCCN(CCC)c1nc(-c2ccccn2)nc2ccccc12	?	1.3µM*	9.2µM*	-96*	3.3µM*
COc1ccc(-n2c(-c3ccc(Br)cc3)n[nH]c2=S)cc1	-3%	?	6%	0	?
CCCCC(=O)N(Cc1ccc(F)cc1)C1CCS(=O)(=O)C1 (centres undefined)	-4%	32%	11%	0	-7%
CCC1CN(C(=O)NCc2ccc(F)cc2)c2cc(Cl)ccc2O1 (centres undefined)	-5%	?	-17%	-62*	?
Cc1cccc(C(=O)Nc2c(C#N)c(C)c(C)n2Cc2ccccc2)c1	-10%	?	-6%	-5	16µM*
COc1ccc(NC(=O)C(=O)c2cc(C)n(-c3ccc(C)cc3)c2C)cc1Cl	/	?	/	/	8.2µM*
COc1ccc(Nc2ncc(C(=O)Nc3cccc(OC)c3)c3ccccc23)cc1	/	?	/	/	-13%
O=C(CN1CCCC1)Nc1ccccc1Sc1ccc(Cl)cc1	-3%	-24%	-4%	-11	?
CCCCCc1cc(=O)oc2c(C(CCN3CCCC(C)C3)c3cc(OC)c(OC)c(OC)c3)c(OC)cc(OC)c12 (centres undefined)	?	?	?	-60*	29µM*
CCCCC[C@H]1CN(Cc2ccc(OC)cc2)C(=O)[C@@H]1CC(=O)NCc1ccccc1	-12%	12µM*	-6%	-10	11µM*
Cn1cnc(C(=O)NCc2ccccc2)c1C(=O)NCc1ccccc1	-3%	-13%	-8%	-2	?

Bioassay records deposited in PubChem BioAssay by National Center for Advancing Translational Sciences (NCATS).
